Assay results from PubChem BioAssay AID1159580 (chemical genetic matrix, 2015).
Among all 5,500 compounds or so, about 2,000 (36%) were called active. Another 18% or so got no clear call; they are omitted. Cut-off read from the data, not from the text of the source: active = normalized growth mostly below about 0.91 (no sharp cut-off); inconclusive = no clear call, values can overlap the other calls; inactive = mostly above about 0.92. This is one part of the list.

Test: chemical genetic growth profiling, strain panel (AID 1159580);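 note: tested at 20 µM; growth read once vehicle control cultures reached saturation at 30 °C; 1 = growth at the plate median or of vehicle wells; lower values mean less growth of the strain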
Settings: growth OD
[1] = S. cerevisiae deletion strains, locus YHR030C, strain SLT2, active compounds read low
[2] = S. cerevisiae deletion strains, locus YHR079C, strain IRE1, active compounds read low
[3] = S. cerevisiae deletion strains, locus YJL095W, strain BCK1, active compounds read low
[4] = S. cerevisiae deletion strains, locus YJR066W, strain TOR1, active compounds read low
[5] = S. cerevisiae deletion strains, locus YLR113W, strain HOG1, active compounds read low
[6] = S. cerevisiae deletion strains, locus YNL183C, strain NPR1, active compounds read low
[7] = S. cerevisiae deletion strains, locus YOR231W, strain MKK1, active compounds read low
[8] = S. cerevisiae deletion strains, locus YPL256C, strain CLN2, active compounds read low

Measured: normalized growth

CCOC(=O)c1ccc(O)cc1
inactive: S. cerevisiae deletion strains, locus YAL021C, strain ccr4, active compounds read low 1.03 | S. cerevisiae deletion strains, locus YAL026C, strain drs2, active compounds read low 1.02 | S. cerevisiae deletion strains, locus YAL030W, strain snc1, active compounds read low 1.01 | S. cerevisiae deletion strains, locus YBL061C, strain skt5, active compounds read low 1.01 | S. cerevisiae deletion strains, locus YBR009C, strain hhf1, active compounds read low 0.999 | S. cerevisiae deletion strains, locus YBR023C, strain chs3, active compounds read low 1.01 | S. cerevisiae deletion strains, locus YBR171W, strain sec66, active compounds read low 1.01 | S. cerevisiae deletion strains, locus YBR231C, strain swc5, active compounds read low 1.02 | S. cerevisiae deletion strains, locus YBR279W, strain paf1, active compounds read low 1.02 | S. cerevisiae deletion strains, locus YCL011C, strain gbp2, active compounds read low 1 | S. cerevisiae deletion strains, locus YCL016C, strain dcc1, active compounds read low 1 | S. cerevisiae deletion strains, locus YCL061C, strain MRC1, active compounds read low 1.01 | S. cerevisiae deletion strains, locus YCL069W, strain vba3, active compounds read low 1.01 | S. cerevisiae deletion strains, locus YCR088W, strain abp1, active compounds read low 1.01 | S. cerevisiae deletion strains, locus YDL005C, strain med2, active compounds read low 1.02 | S. cerevisiae deletion strains, locus YDL040C, strain nat1, active compounds read low 1.01 | S. cerevisiae deletion strains, locus YDR001C, strain nth1, active compounds read low 1.01 | S. cerevisiae deletion strains, locus YDR069C, strain doa4, active compounds read low 1.02 | S. cerevisiae deletion strains, locus YDR137W, strain rgp1, active compounds read low 1.03 | S. cerevisiae deletion strains, locus YDR159W, strain sac3, active compounds read low 0.994 | S. cerevisiae deletion strains, locus YDR195W, strain ref2 1.06 | S. cerevisiae deletion strains, locus YDR297W, strain sur2, active compounds read low 1.02 | S. cerevisiae deletion strains, locus YDR334W, strain swr1, active compounds read low 1.02 | S. cerevisiae deletion strains, locus YDR335W, strain msn5, active compounds read low 1.01 | S. cerevisiae deletion strains, locus YDR392W, strain spt3, active compounds read low 0.941 | S. cerevisiae deletion strains, locus YEL003W, strain gim4, active compounds read low 1.02 | S. cerevisiae deletion strains, locus YEL037C, strain rad23, active compounds read low 1.02 | S. cerevisiae deletion strains, locus YEL061C, strain CIN8 (second series), active compounds read low 1.01 | S. cerevisiae deletion strains, locus YER015W, strain faa2, active compounds read low 1.02 | S. cerevisiae deletion strains, locus YER016W, strain bim1, active compounds read low 1 | S. cerevisiae deletion strains, locus YER111C, strain swi4, active compounds read low 1.01 | S. cerevisiae deletion strains, locus YER155C, strain BEM2 (second series), active compounds read low 0.975 | S. cerevisiae deletion strains, locus YFR010W, strain ubp6, active compounds read low 1.01 | S. cerevisiae deletion strains, locus YGL167C, strain pmr1, active compounds read low 1.01 | S. cerevisiae deletion strains, locus YGL173C, strain kem1, active compounds read low 1.02 | S. cerevisiae deletion strains, locus YGL227W, strain vid30, active compounds read low 1.01 | S. cerevisiae deletion strains, locus YGL240W, strain doc1, active compounds read low 0.985 | S. cerevisiae deletion strains, locus YGL253W, strain hxk2, active compounds read low 1.01 | S. cerevisiae deletion strains, locus YHR013C, strain ard1, active compounds read low 1.05 | S. cerevisiae deletion strains, locus YHR027C, strain rpn1, active compounds read low 1.01 | [1] 1.02 | [2] 1.01 | S. cerevisiae deletion strains, locus YHR142W, strain chs7, active compounds read low 1.01 | S. cerevisiae deletion strains, locus YJL092W, strain hpr5, active compounds read low 1.02 | S. cerevisiae deletion strains, locus YJL095W, strain BCK1 (second series), active compounds read low 1 | [3] 1.01 | S. cerevisiae deletion strains, locus YJL115W, strain asf1, active compounds read low 1.03 | S. cerevisiae deletion strains, locus YJL129C, strain trk1, active compounds read low 1.03 | S. cerevisiae deletion strains, locus YJL154C, strain vps35, active compounds read low 1.01 | S. cerevisiae deletion strains, locus YJL164C, strain tpk1, active compounds read low 0.995 | S. cerevisiae deletion strains, locus YJL166W, strain qcr8, active compounds read low 0.997 | S. cerevisiae deletion strains, locus YJL187C, strain SWE1, active compounds read low 1.02 | [4] 0.958 | S. cerevisiae deletion strains, locus YKL160W, strain elf1, active compounds read low 1 | S. cerevisiae deletion strains, locus YKR026C, strain gcn3, active compounds read low 0.995 | S. cerevisiae deletion strains, locus YKR091W, strain srl3, active compounds read low 1.01 | S. cerevisiae deletion strains, locus YLL001W, strain dnm1, active compounds read low 0.989 | S. cerevisiae deletion strains, locus YLL026W, active compounds read low 1.01 | S. cerevisiae deletion strains, locus YLL041C, strain sdh2, active compounds read low 1.01 | S. cerevisiae deletion strains, locus YLR027C, strain aat2, active compounds read low 1 | [5] 0.966 | S. cerevisiae deletion strains, locus YLR221C, strain rsa3, active compounds read low 0.999 | S. cerevisiae deletion strains, locus YLR258W, strain gsy2, active compounds read low 1.01 | S. cerevisiae deletion strains, locus YLR262C, strain YPT6 (second series), active compounds read low 1.03 | S. cerevisiae deletion strains, locus YLR320W, strain mms22, active compounds read low 0.992 | S. cerevisiae deletion strains, locus YLR342W, strain FKS1, active compounds read low 1.02 | S. cerevisiae deletion strains, locus YLR357W, strain rsc2, active compounds read low 1.03 | S. cerevisiae deletion strains, locus YLR370C, strain arc18, active compounds read low 1.01 | S. cerevisiae deletion strains, locus YLR384C, strain iki3, active compounds read low 1.02 | S. cerevisiae deletion strains, locus YML120C, strain ndi1, active compounds read low 0.998 | S. cerevisiae deletion strains, locus YMR058W, strain fet3, active compounds read low 1.02 | S. cerevisiae deletion strains, locus YMR125W, strain sto1, active compounds read low 1.03 | S. cerevisiae deletion strains, locus YMR129W, active compounds read low 1.02 | S. cerevisiae deletion strains, locus YMR205C, strain PFK2, active compounds read low 1.02 | S. cerevisiae deletion strains, locus YMR231W, strain pep5, active compounds read low 1.02 | S. cerevisiae deletion strains, locus YNL071W, strain lat1, active compounds read low 1.01 | [6] 0.962 | S. cerevisiae deletion strains, locus YNL209W, strain ssb2, active compounds read low 1.02 | S. cerevisiae deletion strains, locus YNL248C, strain rpa49, active compounds read low 1.02 | S. cerevisiae deletion strains, locus YNL322C, strain KRE1 (second series), active compounds read low 1.01 | S. cerevisiae deletion strains, locus YNR049C, strain mso1, active compounds read low 1.01 | S. cerevisiae deletion strains, locus YOR001W, strain rrp6, active compounds read low 1.01 | S. cerevisiae deletion strains, locus YOR070C, strain gyp1, active compounds read low 1.01 | S. cerevisiae deletion strains, locus YOR080W, strain dia2, active compounds read low 1.02 | S. cerevisiae deletion strains, locus YOR083W, strain WHI5, active compounds read low 1 | S. cerevisiae deletion strains, locus YOR106W, strain vam3, active compounds read low 1.02 | [7] 1 | S. cerevisiae deletion strains, locus YOR265W, strain rbl2, active compounds read low 1.01 | S. cerevisiae deletion strains, locus YOR270C, strain vph1, active compounds read low 0.988 | S. cerevisiae deletion strains, locus YOR290C, strain snf2, active compounds read low 0.975 | S. cerevisiae deletion strains, locus YPL051W, strain arl3, active compounds read low 0.998 | S. cerevisiae deletion strains, locus YPL078C, strain atp4, active compounds read low 1 | S. cerevisiae deletion strains, locus YPL106C, strain sse1, active compounds read low 1 | S. cerevisiae deletion strains, locus YPL240C, strain hsp82, active compounds read low 1.01 | [8] 1.01

CCCCOC(=O)c1ccc(O)cc1
inactive: [2] 0.879 | [3] 0.895 | [4] 0.934 | [6] 0.892 | [7] 0.951
active: [1] 0.854 | [5] 0.768 | [8] 0.799

Nc1cc2c(cc1Cl)C(=O)NC2=O
inactive: S. cerevisiae deletion strains, locus YAL013W, strain DEP1, active compounds read low 0.995 | S. cerevisiae deletion strains, locus YBR229C, strain ROT2, active compounds read low 0.999 | S. cerevisiae deletion strains, locus YDL101C, strain DUN1, active compounds read low 1.02 | S. cerevisiae deletion strains, locus YDL134C, strain PPH21, active compounds read low 1.02 | S. cerevisiae deletion strains, locus YDR150W, strain NUM1, active compounds read low 0.929 | S. cerevisiae deletion strains, locus YEL061C, strain CIN8, active compounds read low 1.01 | S. cerevisiae deletion strains, locus YGR078C, strain PAC10, active compounds read low 1 | [1] 1.04 | S. cerevisiae deletion strains, locus YHR087W, strain rtc3, active compounds read low 0.988 | S. cerevisiae deletion strains, locus YJR043C, strain POL32, active compounds read low 1.01 | S. cerevisiae deletion strains, locus YJR075W, strain HOC1, active compounds read low 0.996 | S. cerevisiae deletion strains, locus YLR039C, strain RIC1, active compounds read low 0.994 | S. cerevisiae deletion strains, locus YLR058C, strain SHM2 (second series), active compounds read low 1 | S. cerevisiae deletion strains, locus YLR085C, strain ARP6, active compounds read low 0.98 | S. cerevisiae deletion strains, locus YLR262C, strain YPT6, active compounds read low 1 | S. cerevisiae deletion strains, locus YML094W, strain GIM5, active compounds read low 0.985 | S. cerevisiae deletion strains, locus YMR219W, strain ESC1, active compounds read low 1.01 | S. cerevisiae deletion strains, locus YMR263W, strain SAP30, active compounds read low 0.984 | S. cerevisiae deletion strains, locus YNL153C, strain GIM3, active compounds read low 1 | S. cerevisiae deletion strains, locus YNL298W, strain CLA4 (second series), active compounds read low 1.03 | S. cerevisiae deletion strains, locus YNL322C, strain KRE1, active compounds read low 0.999 | S. cerevisiae deletion strains, locus YNR030W, strain Alg12, active compounds read low 0.985 | S. cerevisiae deletion strains, locus YOL006C, strain TOP1, active compounds read low 1.02 | S. cerevisiae deletion strains, locus YPL055C, strain LGE1, active compounds read low 0.851 | S. cerevisiae deletion strains, locus YPL241C, strain CIN2, active compounds read low 0.985 | S. cerevisiae deletion strains, locus YPR135W, strain CTF4, active compounds read low 1.02 | S. cerevisiae strains, strain wild type, active compounds read low 1.02
